Our source for the Percent Effect values is ChEMBL document CHEMBL3988442, “University of Dundee, Small-Polar-MMV Screening Library” (2021).

Each structure is given as a SMILES string.

The target of this experiment is T1, Aspartate--tRNA(Asp/Asn) ligase (Mycobacterium tuberculosis (strain ATCC 25618 / H37Rv)) (UniProt P9WFW3).
T1 sequence (whole entry): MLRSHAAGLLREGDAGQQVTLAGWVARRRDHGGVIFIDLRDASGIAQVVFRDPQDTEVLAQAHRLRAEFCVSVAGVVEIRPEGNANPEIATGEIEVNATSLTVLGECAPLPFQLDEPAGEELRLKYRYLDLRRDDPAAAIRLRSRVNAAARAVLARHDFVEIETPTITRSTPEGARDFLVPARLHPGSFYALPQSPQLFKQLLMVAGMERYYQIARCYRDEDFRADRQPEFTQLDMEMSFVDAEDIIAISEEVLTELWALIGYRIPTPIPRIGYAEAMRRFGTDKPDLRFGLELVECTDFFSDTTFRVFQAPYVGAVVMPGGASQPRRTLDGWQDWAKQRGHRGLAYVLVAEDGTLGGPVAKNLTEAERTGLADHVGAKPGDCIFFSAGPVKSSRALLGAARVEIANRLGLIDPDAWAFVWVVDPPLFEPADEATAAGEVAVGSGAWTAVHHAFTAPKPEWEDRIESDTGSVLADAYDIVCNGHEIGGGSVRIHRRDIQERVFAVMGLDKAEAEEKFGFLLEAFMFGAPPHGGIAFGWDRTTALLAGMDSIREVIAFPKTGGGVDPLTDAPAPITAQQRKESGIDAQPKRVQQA
In words: Assay for Asp RNA synthetase-1 from Mycobacterium tuberculosis. In kind it is functional. The arrangement: scale not given: in the data most compounds retested in dose-response had high values. As to conditions: 30 µM.
With `COc1cc(C2CC(=O)Oc3cc(C)[nH]c(=O)c32)ccc1OC(F)F` (centres undefined), the Percent Effect was -4.59%.

`COCc1cccc(NC(C)C(=O)N(C)Cc2cccc(F)c2)c1` (centres undefined): the Percent Effect was -0.296%.

Take `COCC(c1cccc(C(F)(F)F)c1)N(C)C(=O)c1ccncc1` (centres undefined): the Percent Effect was -1.77%.

Take `CC(C(=O)N1CCCC1)N1CCC(c2nccn2CC2CCC2)CC1` (centres undefined): the Percent Effect was -1.49%.

With `Cc1cc(NC(=O)NCC(C)O)n(C)n1` (centres undefined), the Percent Effect was -2.68%.

Consider `Cc1ncc(S(C)(=O)=O)c(C2CCCNC2)n1` (centres undefined), for which the Percent Effect stood at 0.276%.

In the case of `Cn1cnnc1CNC(=O)Nc1cc(C(F)(F)F)c[nH]c1=O`, the Percent Effect was determined as 1.79%.

Turning to `Cc1ccc(Cl)cc1C(=O)N1CCC2(CC1)c1ccccc1[C@@H](N)[C@@H]2O`, the Percent Effect is -0.814%.

Take `COCCN1C(=O)[C@]2(CC[C@@H]3CN(C(=O)NC4CCCC4)C[C@@H]32)N=C1C`: the Percent Effect came to 0.379%.

Turning to `O=C1OC2(CCNCC2)CN1CC(=O)N1CCCC1c1ccco1` (centres undefined), the Percent Effect was -0.636%.

In the case of `CC(C(=O)NCc1ccc(N2CCNC(=O)C2)cc1)n1cncn1` (centres undefined), the Percent Effect is 3.94%.

Regarding `Cc1cn2c(n1)CCC(NC(=O)c1ccc(CS(C)(=O)=O)o1)C2` (centres undefined), the Percent Effect was -4.46%.

For `COCC(=O)N1CCC(c2nccnc2Oc2cccnc2C)CC1`, the Percent Effect amounted to 3.02%.

Take `CNC(=O)CCc1cc(C)nc(C2CCCN2)n1` (centres undefined): the Percent Effect worked out at 7.7%.

In the case of `CN(C)C(=O)NC1COC2(CCN(C(=O)Nc3ccccc3)CC2)C1` (centres undefined), the Percent Effect worked out at 7.1%.

For the molecule `Cc1nc(N2CCCC2)ncc1-c1cc(O)nc(N2CCCC2)n1`, the Percent Effect is -6.71%.

Take `CCc1ccc(CN2CCCC(CO)(CCOC)C2)cc1` (centres undefined): the Percent Effect is -1.96%.

Turning to `N#Cc1ccc(OCCNc2cccc(C(=O)N3CCOCC3)c2)cc1`, the Percent Effect worked out at 1.46%.

Take `CNC(=O)CCCNCc1c(C(C)C)nn(C)c1N(C)C`: the Percent Effect was 1.04%.
